# Target: AMP-activated protein kinase, AMPK (Homo sapiens) (UniProt P54646+O43741+P54619+Q9UGJ0+Q9Y478+Q13131+Q9UGI9)
# Test: AMP-dependent Kinase enzyme assay. An in vitro enzyme assay that detects ADP turnover that is directly proportional to AMPK activity. This uses naive AMPK that is activated during the assay with MK-8722
# Assay type: functional
# Set-up: scale not given: direction of the effect not stated beside the values
# Conditions: 30 µM
row,SMILES,Percent Effect
1,CCc1ccc2nc(C)cc(C(=O)NC3CCC(=O)N(C)C3)c2c1 (centres undefined),-7.18%
2,Cc1n[nH]c(C)c1CCN(C)C(=O)c1ccc(CCC(C)(C)O)cc1,2.23%
3,COC(=O)c1ncccc1N1CCN(C(=O)CN2CCOCC2)CC1,5.94%
4,Clc1ccccc1CCn1ccnc1-c1cn(C2CCNCC2)nn1,-7.28%
5,CC(C)c1nc(CN(C)C(=O)C(O)c2ccc(Cl)cc2)cs1 (centres undefined),-2.36%
6,COc1ccc(CN(C)Cc2c(C)noc2C)c(Br)c1OC,2.55%
7,c1nc(N2CCCC2)cnc1C1CCNCC1,11.5%
8,COc1ccsc1C(=O)NC1CCN(c2cccc(F)c2)CC1,-1.16%
9,NC(=O)c1ccc(NC2CCOC3(CCCC3)C2)nn1 (centres undefined),0.506%
10,O=C(CC1CCc2ccccc21)NC1(C(=O)O)CCOCC1 (centres undefined),-0.354%
11,COC(=O)c1ccc(Cn2cccc(C(F)(F)F)c2=O)s1,3.31%
12,CC(C)NC(=O)CNC(=O)c1csc(Cc2ccccc2F)n1,4.46%
13,NC(=O)CN1C[C@@H](c2ccccc2F)[C@@]2(CCCCC(=O)N2)C1,15.1%
14,O=C1CN([C@@H]2CC[C@@H](NS(=O)(=O)c3ccc(F)cc3)[C@H]2O)CCN1,2.53%
15,Cc1ccccc1S(=O)(=O)N[C@@H]1CC[C@@H](N2CCNC(=O)C2)[C@@H]1O,5.3%
16,Cc1cc(C2CCCN(CCC(=O)N3CCc4ccccc43)C2)n[nH]1 (centres undefined),-4.69%
17,COc1ccc(CN(C)C(=O)CN2CC(n3cc(C)cn3)C2)cc1F,-3.71%
18,CNS(=O)(=O)c1ccc(CN2CCN3CCNC(=O)C3C2)cc1 (centres undefined),-3.21%
19,Cc1cc(NC(=O)CN2CCN(C3CCCC3)C(=O)C2)nn1C,8.93%
